Laboratory results from PubChem BioAssay AID504357 (The Scripps Research Institute Molecular Screening Center, 2011).
Among all 340,000 compounds or so, about 700 (0.21%) were called active. Cut-off read from the data, not from the text of the source: active = inhibition above about 22% (passing the limit was not always enough); inactive = the rest. This excerpt belongs to a sample that is enriched for actives.

target: Mu-type opioid receptor (Homo sapiens) + Delta-type opioid receptor (Homo sapiens) (UniProt P35372+P41143); experiment: OPRM1-OPRD1 heterodimer inverse agonism – cell-based, luminescence, primary screen (AID 504357); conditions: cell-based MOR-DOR heterodimer luminescence, at 9.3 µM, stronger effect = higher value;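 note: 0% = cells with DMSO and 100% = wells without cells with DMSO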
Sequence (P35372 whole entry, looked up): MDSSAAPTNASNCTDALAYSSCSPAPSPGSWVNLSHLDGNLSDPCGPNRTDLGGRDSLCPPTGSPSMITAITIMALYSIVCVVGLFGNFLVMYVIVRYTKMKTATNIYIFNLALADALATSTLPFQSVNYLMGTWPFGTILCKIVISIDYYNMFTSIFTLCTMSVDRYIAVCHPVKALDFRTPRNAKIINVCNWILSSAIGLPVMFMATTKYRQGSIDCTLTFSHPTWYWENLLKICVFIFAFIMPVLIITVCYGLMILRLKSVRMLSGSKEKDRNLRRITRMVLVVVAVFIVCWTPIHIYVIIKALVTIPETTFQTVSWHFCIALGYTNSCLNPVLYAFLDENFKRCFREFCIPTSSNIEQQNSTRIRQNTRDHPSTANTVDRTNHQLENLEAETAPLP
Sequence (P41143 whole entry, looked up): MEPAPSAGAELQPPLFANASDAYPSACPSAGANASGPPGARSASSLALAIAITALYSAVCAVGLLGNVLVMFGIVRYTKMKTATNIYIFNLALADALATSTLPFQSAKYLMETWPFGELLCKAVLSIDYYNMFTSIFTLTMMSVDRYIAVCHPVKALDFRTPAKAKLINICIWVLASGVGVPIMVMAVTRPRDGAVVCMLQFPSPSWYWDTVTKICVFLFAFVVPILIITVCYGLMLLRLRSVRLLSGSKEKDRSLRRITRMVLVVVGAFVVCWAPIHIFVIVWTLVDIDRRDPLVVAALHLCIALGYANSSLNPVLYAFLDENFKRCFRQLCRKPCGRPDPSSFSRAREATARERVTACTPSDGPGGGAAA

inhibition, inactive:
Cc1nccn1CCC1CCCCN1C(=O)CCc1nnc(-c2ccsc2)o1 (centres undefined) 11.7%, COC(=O)C1=C(C(=O)OC)[C@@H]2N(C)c3ccccc3[C@@]23C[C@@H](C(=O)OC)N(C(=O)c2ccco2)C3=N1 7.48%, C[n+]1ccc(C(=O)NCc2ccccc2)cc1 -0.68%, CC(c1cccnc1)N(CCN(C)C)C(=O)Nc1ccc(Cl)c(Cl)c1 (centres undefined) -197%, CC(=O)N1c2ccc(S(=O)(=O)N3CCCC(C(=O)Nc4ccc(C)cc4C)C3)cc2CC1C (centres undefined) -10.6%, CCOc1ccc(S(=O)(=O)N2CCCC(C(=O)N3CCC(C(N)=O)CC3)C2)cc1Cl (centres undefined) 5.16%, O=S(=O)(NCc1ccccc1)c1ccc(S(=O)(=O)N2CCCC2)cc1 7.6%, Cc1ccc(Cc2nnc(SCC(=O)Nc3ccc(C)cc3C)[nH]c2=O)cc1 -25.8%, COC(=O)[C@H]1Cc2cnoc2C[C@]1(C)C(=O)O 8.29%, Cc1ccccc1OCC(=O)NNC(=O)c1ccc(-n2cncn2)c([N+](=O)[O-])c1 8.19%, CCCCCC(O)(CCN1CCCCC1)c1ccccc1 (centres undefined) 4.99%, Cc1ccc(CN(CC(=O)NCC2CCCO2)S(=O)(=O)c2ccc(C)cc2)cc1 (centres undefined) 10.1%, Cc1ccsc1C(=O)NCCc1ccco1 7.66%, C=CCN1C(=O)C(O)(CC(=O)c2ccccn2)c2ccccc21 (centres undefined) 15.1%, NNc1cccc(C=Cc2ccccc2)cc1=O -23.2%, COC(=O)c1cccc(C(=O)N2CCCC(Nc3ccc4c(c3)OCCO4)C2)c1 (centres undefined) -2.83%, COc1cc(/C=C/C(=O)N2CCc3ccccc3C2)cc(OC)c1OC 15.2%, COc1c(C=O)c(CCN(C)C(=O)c2ccc(F)cc2)cc2c1OCO2 9.88%, COC(=O)c1c(NC(=O)C(=O)N2CCCCC2)sc2c1CC(C)(C)OC2 -12.8%, Cc1cc(Cl)c2oc(C(=O)N(C)C(C)c3ccccn3)c(C)c2c1 (centres undefined) -14%, Cc1cccc(NC(=O)NC2(C)CCS(=O)(=O)C2)c1 (centres undefined) -1.39%, O=C1c2ccccc2C(=O)N1c1ccccc1S(=O)C(F)(F)F (centres undefined) 1.53%, CCN1CC=C2C(C#N)=C(N)C(C#N)(C#N)[C@H](c3ccoc3)[C@H]2C1 -33.3%, Cc1ccc(NC(=O)c2cccs2)cc1S(=O)(=O)N(C)C 0.25%, Cc1ccc(S(=O)(=O)NC[C@H]2O[C@@H](n3cnc4c(N)ncnc43)[C@H](O)[C@@H]2O)s1 16.3%, CCCCCCCCCCCCN1[C@@H](CC(C)=O)c2cc(F)cc(F)c2S1(=O)=O 8.79%, O=C1N=C(N2CCOCC2)CS1 0.02%, Nc1nnc(C2CCCC2)s1 11.4%, O=S(=O)(c1cnccc1N1CCN(/N=C/c2ccc(Br)cc2)CC1)N1CCCCC1 6.92%, CCCOC(=O)Cc1c(O)c2ccccc2[nH]c1=O 15.1%, COc1cccc(CNC(=O)C2CCCN(S(=O)(=O)N3CC(C)CC(C)C3)C2)c1 (centres undefined) 16%, Cc1cccc(CC2(O)C(=O)Nc3ccccc32)n1 (centres undefined) 15.9%, O=C(Cc1c(Cl)cccc1Cl)NC1CC1 1.58%, Cc1cc(/C=C2/SC(=O)N(CC(=O)OC(C)C)C2=O)c(C)n1C 5.02%, O=C(CCc1nc2sc3c(c2c(=O)[nH]1)CCCC3)NCC(=O)Nc1ccccc1Br 17%, Cc1ccc(C(=O)NC2CCN(C(=O)Nc3ccc(F)cc3)CC2)cc1 6.33%, O=C(C1CC(=O)N(c2ccc(F)cc2)C1)N1CCN(c2ccccc2)CC1 (centres undefined) 14%, C/C(O)=C\c1nc(=O)c2c(C)cc(C)nc2n1-c1ccccc1 -10.5%, O=C(NC1CCCCCCC1)c1cccs1 -15.7%, Cc1ccc(NC(=S)Nc2ccc(F)cc2)cc1 9.82%, O=C(CN1CCCSc2ccccc21)N1CCN(S(=O)(=O)c2cccc(F)c2)CC1 9.06%, CN(CC(=O)O)C(=O)c1ccccc1 10.9%, Nc1ccc2c(c1)C(O)c1ccc(Cl)cc1-2 (centres undefined) -2.52%, CCNC(=S)NNC(=O)Cc1ccccc1 2.92%, Cc1ccccc1NC(=O)c1cc(S(=O)(=O)N2CCOCC2)cs1 4.89%, Cc1ccc(S(=O)(=O)Oc2ccc(/C=N/NC(=O)c3c(Cl)cnn3C)cc2)cc1 6.6%, Cn1nc([N+](=O)[O-])nc1Sc1ccc(C(C)(C)C)cc1 -22.7%, Cc1nc2cc(NC(=O)CSc3nc4c(C)cccc4cc3C#N)ccc2s1 12.7%, COc1cc(C(=O)OC(C)C(=O)NCC2CCCCC2)cc(NC(=O)c2ccco2)c1OC (centres undefined) -157%, O=C(COc1ccccc1)Nc1ccc(F)cc1 7.72%, CCOc1ccc(NC(=O)CN(C)CC(=O)NC(C)c2ccccc2)cc1OCC (centres undefined) 1.67%, Cc1ccccc1C(CC(=O)c1cccs1)C(C#N)C#N (centres undefined) 8.61%, CCCCCC(=O)NC(=S)NNC(=O)c1ccc([N+](=O)[O-])cc1 -3.86%, O=C(O)CCN1C(=O)CC2(CCCCC2)C1=O 14.8%

inhibition, active:
N#CC1=C(N)C(C#N)(C#N)[C@H](c2ccsc2)[C@H]2COCC=C12 25.7%, CCOC(=O)CN1C(=O)C(=O)c2cc(C)ccc21 40.6%, Cc1ccc2c(c1)C(O)(CC(=O)c1cccnc1)C(=O)N2 (centres undefined) 37.3%, Cc1ccc(NNC(=O)c2cccs2)cc1Cl 53.4%, O=C1C(=O)N(CC2COc3ccccc3O2)c2ccccc21 (centres undefined) 35.1%, Cc1cccc2c1N(CCOc1ccccc1)C(=O)C2=O 55.7%, Cc1cccc2c1N(CC(=O)OC(C)C)C(=O)C2=O 67.2%, C=CCn1c(N)c(C(=O)OCC(C)C)c2nc3ccccc3nc21 55.7%, CC(C)OC(=O)CN1C(=O)C(=O)c2ccccc21 96.4%, Cc1cccc(N=Nc2c(O)[nH]c3ccc(F)cc23)c1 33%
